From PubChem BioAssay (NCATS)
Records with an inconclusive call do not appear. Activity calls are given as the source filed them. Calls come from the whole dose curve; as a rule, active = well fitted cell-killing curve with a large enough effect; inconclusive = small, poorly fitted or top-dose-only effect, or effect the other way; inactive = no such curve, though single readings can be large or run the other way.

Assay: Quantitative High-Throughput drug screen in 47 multiple myeloma cell lines against the NCATS MIPE library collection: KMS28BM_JCRB cell viability assay (AID 1919874); note: nearly all actives have a fitted effect of over 35% in size
Settings: CellTiter-Glo ATP, 48 h; series mostly up to 45.8 µM
In short: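 Inhibition of viability over 48 h was scored by ATP content (CellTiter-Glo) in 500-cell wells. Zero and full viability were defined by media-only and DMSO-only wells.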
Potency is the fitted concentration of half-maximal effect.

Row | SMILES | Potency
1 | C=CCNc1c(O)cc2c(O)c1C[C@@H](C)C[C@H](OC)[C@@H](O)[C@@H](C)C=C(C)[C@H](OC(N)=O)[C@@H](OC)C=CC=C(C)C(=O)N2 | 0.935 µM (active)
2 | NC1=N[C@H]2[C@H](CS[C@H]2CCCCC(=O)O)N1 | inactive
3 | Nc1ccn(C2CO[C@H](CO)O2)c(=O)n1 (stereo partly drawn) | inactive
4 | CCN(CC)Cc1ccc2cc(COC(=O)Nc3ccc(C(=O)NO)cc3)ccc2c1 | 0.418 µM (active)
5 | O=C(Nc1cccc(Nc2ncc(Br)c(NCCc3cnc[nH]3)n2)c1)N1CCCC1 | 18.7 µM (active)
6 | Oc1ccc([C@@H]2Oc3ccc(O)cc3[C@@H]3CCC[C@@H]32)cc1 | 14.8 µM (active)
7 | C=CC(=O)Nc1cccc(Nc2nc(NC3CCC(N(C)C)CC3)nc3c2ncn3C(C)C)c1 (stereo not drawn) | 0.209 µM (active)
8 | O=c1ccn([C@@H]2O[C@H](CO)[C@H](O)[C@@H]2F)c(=O)[nH]1 | inactive
9 | CCN1CCN(C(=O)N[C@H](C(=O)N[C@@H]2C(=O)N3C(C(=O)O)=C(CSc4nnnn4C)CS[C@@H]23)c2ccc(O)cc2)C(=O)C1=O | inactive
10 | CC1(C)O[C@@H]2C[C@H]3[C@@H]4CCC5=CC(=O)C=C[C@]5(C)[C@@H]4[C@@H](O)C[C@]3(C)[C@]2(C(=O)CO)O1 | inactive
11 | O=C(Nc1cc2cc[nH]c2cn1)c1ccccc1 | 5.26 µM (active)
12 | CC(C)N(CC[C@H](c1ccccc1)c1cc(CO)ccc1O)C(C)C | 1.05 µM (active)
13 | C#Cc1cccc(Nc2ncnc3cc(OCCOC)c(OCCO)cc23)c1 | 8.33 µM (active)
14 | C=C1C(=O)O[C@H]2[C@@H]1CCC(C)=CCC[C@@]1(C)O[C@@H]21 | 7.43 µM (active)
15 | NC(=O)N1CCC(CC(=O)N2CCC([C@H]3c4ncc(Br)cc4CCc4cc(Cl)cc(Br)c43)CC2)CC1 | 20.9 µM (active)
16 | COC(=O)[C@H](CCCN=C(N)N)NS(=O)(=O)c1ccc(C)cc1 | inactive
17 | COC(=O)C1C2CC3c4[nH]c5cc(OC)ccc5c4CCN3CC2CC(OC(=O)c2cc(OC)c(OC)c(OC)c2)C1OC (stereo not drawn) | 20.9 µM (active)
18 | CC(=O)O[C@H]1C[C@@H]2CC[C@H]3[C@H]4C[C@H]([N+]5(C)CCCCC5)[C@@H](OC(C)=O)[C@@]4(C)CC[C@@H]3[C@@]2(C)C[C@H]1[N+]1(C)CCCCC1 | inactive
19 | C[C@@H](Oc1ccc2[nH]nc(C=Cc3cnn(CCO)c3)c2c1)c1c(Cl)cncc1Cl | 1.18 µM (active)
20 | CCCCOc1ccc(C(=O)Nc2ccc(F)cc2F)cc1 | inactive
21 | C[C@H]1COc2c(N3CCN(C)CC3)c(F)cc3c(=O)c(C(=O)O)cn1c23 | inactive
22 | CC(C=CC(=O)NO)=C[C@@H](C)C(=O)c1ccc(N(C)C)cc1 | 0.187 µM (active)
23 | CCOC(=O)[C@@H](N)Cc1ccc(-c2cc(O[C@H](c3ccc(Cl)cc3-n3ccc(C)n3)C(F)(F)F)nc(N)n2)cc1 | 18.7 µM (active)
24 | CCCCCCCCc1ccc(CCC(N)(CO)CO)cc1 | 7.43 µM (active)
25 | CC(Cc1ccc(O)c(O)c1)(NN)C(=O)O (stereo not drawn) | inactive
26 | O=C(O)CCCCCC(=O)NN=C1CCCC1 | inactive
27 | Cc1cnn(C)c1C(=O)Nc1cc(Nc2ccc3c(C=Cc4ccccn4)n[nH]c3c2)ccc1F | 20.9 µM (active)
28 | C=CC[C@@H]1C=C(C)C[C@H](C)C[C@H](OC)[C@H]2O[C@@](O)(C(=O)C(=O)N3CCCC[C@H]3C(=O)O[C@H](C(C)=C[C@@H]3CC[C@H](O)[C@H](OC)C3)[C@@H](C)[C@@H](O)CC1=O)[C@@H](C)C[C@@H]2OC | 0.833 µM (active)
